Screening data from PubChem.
Efa HMGR inh: inhibitors of class II HMG-CoA reductase from Enterococcus faecalis; AID 1066; inhibition, % at 10 µM; purified E. faecalis HMGR, NADPH absorbance 340 nm kinetic; actives 0.41% (n = 190,000);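 active = inhibition above a set limit, the median over all tested compounds plus 3 SD, cut at about 9.5% in these data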;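 note: enzyme runs in reverse so mevalonate oxidation gives rising NADPH absorbance; 0% = complete reaction with DMSO and 100% = background rate lacking mevalonate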
PABP FP inh: blocks human PABP binding to poly(A) RNA; P11940; fluorescence polarization; calls only at 35 µM; actives 1% (n = 290,000); AID 2014;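 note: calls also rest on retests at 20 µM and on dose response follow-up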
Target sequence (P11940 whole entry, looked up): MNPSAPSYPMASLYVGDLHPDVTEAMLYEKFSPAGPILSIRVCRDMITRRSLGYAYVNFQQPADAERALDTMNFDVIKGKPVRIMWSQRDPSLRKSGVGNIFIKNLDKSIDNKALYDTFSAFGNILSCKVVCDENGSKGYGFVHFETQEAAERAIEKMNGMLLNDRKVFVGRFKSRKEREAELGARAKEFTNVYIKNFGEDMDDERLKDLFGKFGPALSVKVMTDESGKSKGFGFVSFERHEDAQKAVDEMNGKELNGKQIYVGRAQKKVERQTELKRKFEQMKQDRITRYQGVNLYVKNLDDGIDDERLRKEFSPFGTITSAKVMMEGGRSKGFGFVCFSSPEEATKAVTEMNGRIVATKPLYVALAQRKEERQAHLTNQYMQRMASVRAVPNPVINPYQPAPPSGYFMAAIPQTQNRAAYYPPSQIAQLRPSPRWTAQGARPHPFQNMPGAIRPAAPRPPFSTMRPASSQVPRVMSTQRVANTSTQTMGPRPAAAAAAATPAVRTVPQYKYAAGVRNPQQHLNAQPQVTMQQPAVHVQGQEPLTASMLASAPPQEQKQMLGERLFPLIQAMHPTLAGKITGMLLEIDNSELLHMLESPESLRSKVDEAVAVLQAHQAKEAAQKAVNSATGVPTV
eIF4H inh: inhibitors of RNA binding by human eIF4H; Q15056; eIF4H fluorescence polarization binding assay; inhibition, % at 35 µM; actives 0.94% (n = 290,000); AID 2012;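 note: calls also rest on retests at 20 µM and on dose response follow-up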
PHOSPHO1 block: PHOSPHO1 (human) inhibition; Q8TCT1; recombinant PHOSPHO1, absorbance phosphatase assay; actives 1.1% (n = 290,000); AID 1565; inhibition, % at 13.3 µM; in the data active = inhibition above about 60%
MLLE-PAM2 inh: blocks PAM2 peptide binding to the PABP1 MLLE domain; P11940; GST-MLLE / FITC-PAM2 fluorescence polarization; inhibition, % at 20 µM; actives 0.36% (n = 360,000); AID 588489; in the data active = inhibition above about 35%, passing the limit was not always enough;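 note: plate controls were DMSO wells with GST-MLLE for no effect and wells lacking GST-MLLE protein for full effect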
Numbers without * were called inactive; i = inactive; ? = inconclusive; / = no result given; + = active, no number; ! = a repeat was not active. In the library only some 2.4% were active in any assay of this set; here they are far more common. Unless noted, the rule behind the calls is not given here.

SMILES	Efa HMGR inh	PABP FP inh	eIF4H inh	PHOSPHO1 block	MLLE-PAM2 inh
CC1(C)Cc2c(cnn2-c2ccccc2)C(NC(=O)CCCn2cncn2)C1 (configuration not stated)	/	i	-10	42	-3
CSc1ncccc1C(=O)Nc1cccc(S(=O)(=O)N(C)c2ccccc2)c1	/	/	/	/	-7
CC(C)=CCc1c(O)cc2oc3c(CC=C(C)C)c(O)c(O)c(CC=C(C)C)c3c(=O)c2c1O	/	i	58*	31	-47
COC[C@@H]1CCCN1[C@@H]1CS(=O)(=O)N[C@H]1COCc1ccccc1	/	/	/	/	3
O=C(O)CSCC(=O)N(Cc1ccccc1)c1nc(-c2ccccc2)c(-c2ccccc2)s1	/	i	74*	6	-1
Cn1c(=O)oc2cc(S(=O)(=O)Nc3cccc4c3CCCC4)ccc21	0	+	62*	-20	-7
O=C(Nc1ccc(F)cc1)C1CC(=O)n2cnnc2N1 (configuration not stated)	9.7*	i	-10	28	18
COC(=O)C1NN=C(C(=O)c2ccc(Cl)cc2)C1c1ccc(OC)cc1 (configuration not stated)	0	i	7	2	-7
COc1ccc(Nc2nc(-c3cccs3)nc3ccccc23)cc1S(=O)(=O)N1CCOCC1	/	/	/	/	-8
COc1ccc(N)c2c1C(=O)c1ccccc1C2=O	1	i	12	3	10
CCOc1ccc(NC(=O)C2C3CC/C=C\CCC32)cc1 (configuration not stated)	/	i	-5	43	0
Cc1sc(-n2c(C)cc(/C=C3\SC(=S)NC3=O)c2C)c(C#N)c1C	11*	i	36	14	-62
Cc1cccc(Nc2nnc(SCC3CCCCO3)s2)c1C (configuration not stated)	-2	i	1.8*	1	9
S=C(Nc1ccc2nc(-c3ccccn3)c(-c3ccccn3)nc2c1)N1CCCCC1	-3	+	38	87*	30
COc1ccccc1C(=O)NN1C(=O)/C(=C/c2cccn2C)SC1=S	/	+	71	-4	/
Cc1cc(NS(=O)(=O)c2ccc(NC(=S)NC(=O)c3ccc(F)cc3)cc2)no1	-2	i	2	11	40*
CCc1ccc(CNC(=O)Cc2ccc(NC(=O)C3=C(C)OCCS3)cc2)cc1	/	i	26	65*	10
CCCn1c(SCC(=O)NC(=O)NCc2ccccc2)n[nH]c1=O	/	/	/	/	-19
COC(=O)C(Cc1cnc(Cl)s1)(C(=O)OC)c1ccccc1[N+](=O)[O-]	3	i	0	8	-12
CC1(C(O)(C#CC[N+]2(C)CCCCC2)c2ccccc2)CCCC1 (configuration not stated)	0	+	7	49	-123
O=C(CCCN1C(=O)CCC1=O)Nc1ccc(Br)cc1F	-1	i	-4	0	-2
OC(c1cccc(F)c1)c1ncc(-c2ccc(C(F)(F)F)cc2)[nH]1 (configuration not stated)	/	/	/	/	6
Cc1cc(C(N)=O)c2ccccc2n1	-2	i	-2	-18	4
COc1cccc2c1C(=O)c1ccc3ccccc3c1C2=O	2	i	16	87*	30
O=C(O)c1cccc(-n2cccc2/C=C2/SC(=O)N(CC(=O)N3CCCC3)C2=O)c1	/	+	90*	4	2
SMILES	Efa HMGR inh	PABP FP inh	eIF4H inh	PHOSPHO1 block	MLLE-PAM2 inh
CN(C)c1ccc(N=Nc2ccc(S(N)(=O)=O)cc2)cc1	/	i	24	10	-8
COc1ccc(Br)cc1C1NC(=O)c2c(sc3c2CCN(C)C3)N1 (configuration not stated)	/	+	100*	17	-33
Cc1ccccc1C1C(C#N)=C2N=C(N)c3c(sc4c3CCCCC4)N2C2=C1C(=O)CC(C)(C)C2 (configuration not stated)	1	i	114*	8	13
COc1ccc(OC)c(C2CC(=O)N3CN(c4ccccc4)CSC3=C2C#N)c1 (configuration not stated)	-5	i	21	83*	-27
COc1ccc(OCc2cc(C(=O)O)c(C)o2)cc1	/	+	?	12	/
COc1ccc(CCNc2nc(-c3ccc(F)cc3)c(CC(=O)O)s2)cc1OC	/	+	80	2	-53
CCCCn1c(CN2CCN(c3cccc(Cl)c3)CC2)nc2c1c(=O)[nH]c(=O)n2C	9.8*	i	-4	-24	3
S=C1Nc2ccccc2CS1	/	/	/	/	34
COc1cc(NC(=O)COc2ccc(-n3cnnn3)cc2)c(OC)cc1Cl	-3	i	13	31	6
CC(C)Cc1nc(S(=O)(=O)c2ccc(Cl)cc2)c(N2CCOCC2)o1	-1	i	-9	24	30
Cc1ccccc1Nc1nnc(SCC(=O)NC(=O)NCc2ccco2)s1	-9	i	59*	82*	-32
COc1ccc(CN(Cc2ccc(C(=O)O)cc2)C(=S)Nc2cccc(C)c2)cc1OC	-1	i	-4	-7	-34
C=CCSc1nnc(-c2ccc([N+](=O)[O-])cc2)o1	-4	i	-10	-17	-60
Cc1ccc(C)c(NC(=O)CSc2nc(=O)n(CCN3CCOCC3)c3c2CCCC3)c1	/	/	/	/	0
COc1cccc(NC(=O)c2ccc3snnc3c2)c1	17*	i	5	-1	0
CC(C)OCCCNC(=O)c1cccc2c1C(=O)c1ccc(Cl)cc1S2(=O)=O	/	/	/	/	8
COc1cccc(CN2CCNC(=O)C2CC(=O)NCCCC2CCCC2)c1OC (configuration not stated)	/	i	-4	41	6
COC(=O)C(C)(C(=O)OC)c1ccccc1[N+](=O)[O-]	-8	+	?	16	0
O=C(Nc1nc(=O)c2ccccc2s1)c1ccc(F)cc1	-7	i	-3	2	38*
Cc1ccc(Cn2c(SCC(C)C)nc3c2c(=O)[nH]c(=O)n3C)cc1	0	i	-11	90*	0
CC12CC3CC(C)(C1)CC(C(=O)Nc1nncs1)(C3)C2	/	i	-2	34	-6
Cc1nnc2sc(SCC(=O)N3CCC(C)CC3)nn2c1=O	/	i	-3	66*	16
Cc1nc2c(o1)CCc1ccccc1C2N1CCN(C)CC1 (configuration not stated)	9.5*!	i	5	9	-12
COc1ccc(OC)c2c1C(=O)CC2C (configuration not stated)	/	/	/	/	5
O=C(C1CC1)N1N=C(C2CCCCC2)CC1(O)C(F)(F)F (configuration not stated)	0	i	-6	18	8
SMILES	Efa HMGR inh	PABP FP inh	eIF4H inh	PHOSPHO1 block	MLLE-PAM2 inh
CCOC(=O)c1cc2c(=O)n3ccccc3nc2n(Cc2ccco2)c1=NC(=O)c1ccccc1OCC	-2	i	90*	-33	-1
O=C(NC(=S)NNC(=O)c1cccs1)c1ccc(Br)o1	-2	i	3	94*	15
COc1ccc(CNC(=O)C(C)Sc2nc3ccccc3c(=O)n2CC2CCCO2)cc1 (configuration not stated)	/	/	/	/	-2
CCOc1ccc(CN(C)CC(=O)Nc2ccc3c(c2)CCC3)cc1OC	-4	i	76*	53	1
O=C(/C=C/c1c(Cl)cccc1Cl)N1CCN(c2ncccn2)CC1	-2	i	2	6	1
O=C1NC(=S)S/C1=C\C=C\c1ccc([N+](=O)[O-])o1	/	+	95*	-84	3
